# Mtb FBA inh: Mtb FBA enzyme inhibitors, primary screen, biochemical, fluorescence, strain H37Rv; 360,000 compounds, 2.3% hits; Fructose-bisphosphate aldolase (Mycobacterium tuberculosis (strain ATCC 25618 / H37Rv)), …; purified M. tuberculosis FBA, fluorescence read-out; inhibition, % at 1 µM
# Target sequence (P9WQA3 whole entry, looked up): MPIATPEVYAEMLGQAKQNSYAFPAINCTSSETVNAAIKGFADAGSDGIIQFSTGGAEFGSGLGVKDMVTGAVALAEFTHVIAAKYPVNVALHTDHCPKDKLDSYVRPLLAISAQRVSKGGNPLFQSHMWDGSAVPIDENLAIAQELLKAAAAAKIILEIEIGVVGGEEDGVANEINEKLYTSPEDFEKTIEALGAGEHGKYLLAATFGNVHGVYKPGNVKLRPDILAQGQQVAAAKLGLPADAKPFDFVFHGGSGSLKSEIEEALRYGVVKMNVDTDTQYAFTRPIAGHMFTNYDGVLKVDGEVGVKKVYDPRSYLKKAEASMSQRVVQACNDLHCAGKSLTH
# CCHF vOTU inh: CCHFV vOTU protease inhibitors, primary screen, biochemical, Pep-AMC substrate, fluorescence. Crimean-Congo hemorrhagic fever virus L polyprotein viral ovarian tumor (vOTU) protease …. inhibition, % at 11.5 µM. 370,000 compounds, 0.55% hits; in the data active = inhibition above about 30%
# GDH-TPI counter-1: GDH-TPI coupling enzyme inhibitors, primary screen, artefact control for M. tuberculosis FBA inhibitor project, biochemical, absorbance, full deck. GDH-TPI coupled enzyme counterscreen, NADH absorbance. 360,000 compounds, 1.2% hits. inhibition, % at 4.8 µM; in the data active = inhibition above about 30%
# Mtb betalactam: beta-lactam sensitization of Mtb H37Rv, H37Rv; M. tuberculosis H37Rv growth with meropenem, percent inhibition; inhibition, % at 25 µM; 330,000 compounds, 0.27% hits; AID 434955, 2010; call rule not given here;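 note: growth measured after seven days incubation then overnight dye step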
# MazEF act: activators of E. coli MazEF toxin-antitoxin RNase, primary screen, biochemical, fluorescence, uHTS; Endoribonuclease toxin MazF (Escherichia coli (strain K12)), P0AE70; FAM/BHQ RNA-DNA oligo cleavage fluorescence, 5 h; activation, % at 20 µM; 350,000 compounds, 0.32% hits; AID 504720, 2011; in the data active = activation above about 50%
# Target sequence (P0AE70 whole entry, looked up): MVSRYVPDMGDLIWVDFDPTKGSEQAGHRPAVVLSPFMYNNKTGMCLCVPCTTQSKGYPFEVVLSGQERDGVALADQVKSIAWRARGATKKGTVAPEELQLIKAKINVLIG
# Mtb FBA confirm: M. tuberculosis aldolase blockers, biochemical, fluorescence, strain H37Rv, confirmation. purified M. tuberculosis FBA, fluorescence read-out. shares compounds with Mtb FBA inh. inhibition, % at 1 µM. AID 651616, 2012. 5,600 compounds, 78% hits
# GDH-TPI counter-2: GDH-TPI coupling enzyme inhibitors, artefact control for M. tuberculosis FBA inhibitor project, biochemical, fluorescence, high throughput. shares compounds with Mtb FBA inh. GDH-TPI coupled enzyme counterscreen. inhibition, % at 1 µM. 5,600 compounds, 81% hits; in the data active = inhibition above about 10%
# Hits are given with their value; i = inactive; nt = no result given; + = active, no number. An excerpt weighted towards active compounds, which were near 4% of everything screened. Cut-off read from the data, not from the text of the source, unless noted: active = inhibition above about 27%; inactive = the rest.
SMILES,Mtb FBA inh,CCHF vOTU inh,GDH-TPI counter-1,Mtb betalactam,MazEF act,Mtb FBA confirm,GDH-TPI counter-2
O=C(NCCc1ccccc1Cl)[C@@H]1CCCN1C(=O)[C@H](Cc1cccnc1)NC(=O)N1CCOCC1,nt,i,nt,nt,nt,nt,nt
COc1cc(OC)c(C2=NOC(C(=O)Nc3ccc4c(c3)OCO4)C2)cc1Cl (stereo not given),57.1,i,i,i,i,52.8,42.4
Cc1cccn2c(=O)c3cc(C(=O)N(C)C)n(C)c3nc12,48.9,i,i,i,i,92.8,68.7
C/C(=N\Nc1ccc(S(=O)(=O)N2CCCCC2)cn1)c1cccc(Br)c1,i,i,i,i,i,nt,nt
O=C(NCc1ccc(F)cc1)c1ccc(CS(=O)(=O)Cc2ccccc2F)o1,55.0,i,i,i,i,95.2,82.6
CCCCCC(=O)Nc1ccc2oc(-c3cccnc3)nc2c1,84,i,i,i,i,47,44
Cc1nnc(SCC(=O)NC(C)(C)C)n1NCc1ccc(Cl)cc1,i,i,i,i,i,nt,nt
CC1CCCN(c2cccc3c2S(=O)(=O)N(Cc2cccc(F)c2)[C@@H](C)[C@H](c2ccccc2)O3)C1 (stereo not given in full),nt,i,nt,nt,nt,nt,nt
Cc1cc(OCc2nn[nH]n2)c2c(C)c(Cc3ccccc3)c(=O)oc2c1,104.8,i,i,i,i,66.1,58.2
Fc1ccc(Cn2ccc3ccc(-c4ccc5ccn(Cc6ccc(F)cc6F)c5c4)cc32)c(F)c1,nt,i,nt,nt,nt,nt,nt
COC(=O)C1CN(Cc2ccc(OC)cc2)CCS(=O)(=O)N1Cc1ccc(Cl)cc1 (stereo not given),nt,i,nt,nt,nt,nt,nt
N#Cc1c(-c2ccccc2F)cc(-c2cccnc2)nc1N,110,i,i,i,i,i,i
CCCOc1ccc(-c2nc(C#N)c(NCCCn3ccnc3)o2)cc1,105,i,i,i,i,105,81
O=C(NC(=S)NNC(=O)c1cc2ccccc2cc1O)c1ccco1,i,i,i,i,i,nt,nt
COc1ccc(NC(=O)N(C)[C@H]2C[C@H]3c4[nH]c5ccccc5c4CCN3C(=O)[C@H]2[C@H](C)O)cc1,i,i,i,nt,i,nt,nt
Cc1cc(C)cc(N(CC(=O)NC2CCCCC2)C(=O)CCC(=O)Nc2cc(C)ccn2)c1,i,i,i,nt,i,nt,nt
CCCCN(CC)CCNC(=O)c1cn(-c2ccc(Cl)cc2)c(=O)c2ccccc12,i,i,i,i,i,nt,nt
Cc1c(CC(=O)N2CCN(C(=O)C3COc4ccccc4O3)CC2)c(=O)oc2cc(O)c(Cl)cc12 (stereo not given),nt,i,i,i,i,nt,nt
COCCNC(=S)N(CCCO)Cc1cc2cc3c(cc2[nH]c1=O)OCCO3,i,i,i,i,i,nt,nt
Cc1ccc(-c2ccc(CCC(=O)O)n2CC2CCCO2)cc1 (stereo not given),41,i,i,i,i,92,60
Nc1ncc2c(n1)-c1ccoc1CC2,36,i,i,i,i,125,103
O=C1c2cccc3cccc(c23)C(=O)N1CC1CCN(S(=O)(=O)c2ccccc2)CC1,54,i,i,nt,i,47,29
C/C(=N\Nc1nc2ccccc2[nH]1)c1ccccn1,i,i,i,i,nt,nt,nt
CC(C)NC(=S)N/N=C/c1ccc(N2CCOCC2)cc1,38,i,40,i,i,120,89
O=S(=O)(Nc1cccc(-c2cn3c(n2)SCC3)c1)c1cccs1,32.1,i,i,i,i,97.8,96.3
SMILES,Mtb FBA inh,CCHF vOTU inh,GDH-TPI counter-1,Mtb betalactam,MazEF act,Mtb FBA confirm,GDH-TPI counter-2
CC(=O)Nc1cc(-c2ccc(F)cc2)cn2c(-c3ccc(S(C)(=O)=O)cc3)cnc12,56.6,i,i,nt,nt,89.1,68.7
CCNC(=O)N(C)[C@H]1C[C@@H](c2ccccc2)N(C(C)=O)C[C@H]1CO,nt,i,nt,nt,nt,nt,nt
COc1cccc(CNC(=O)Cn2c(-c3ccccc3)cc(C(C)=O)c2C)c1OC,nt,i,nt,nt,nt,nt,nt
O=C(O)c1ccc(NS(=O)(=O)/C=C/c2ccccc2)cc1,i,i,i,i,i,nt,nt
COc1ccc2[nH]c3c(=O)n4c(nc3c2c1)SCC4,49.7,i,i,i,i,i,i
COc1ccc(C(=O)C2CCCN(Cc3ccc4nonc4c3)C2)c(OC)c1 (stereo not given),56.7,i,i,i,i,153.2,134.8
S=C(Nc1ccc(I)cc1)OC1CCC12CCC(c1ccccc1)CC2 (stereo not given),nt,i,nt,nt,nt,nt,nt

# Assay outcomes deposited in PubChem by several laboratories.
